Results taken from PubChem BioAssay AID1159580 (chemical genetic matrix, 2015).
Out of some 5,500 compounds screened, about 2,000 (36%) were called active. Another 18% or so got no clear call; they are omitted. No stated cut-off is given here; in the data, active means normalized growth mostly below about 0.91 (no sharp cut-off); inconclusive means no clear call, values can overlap the other calls; inactive means mostly above about 0.92. The list shows a part of the results.

Assay: chemical genetic growth profiling, strain panel (AID 1159580);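 further: tested at 20 µM; growth read once vehicle control cultures reached saturation at 30 °C; 1 = growth at the plate median or of vehicle wells; lower values mean less growth of the strain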
Conditions: S. cerevisiae deletion strains, growth OD
[1] = locus YAL040C, strain CLN3, hits give low values
[2] = locus YCL061C, strain MRC1 (second series), hits give low values
[3] = locus YDR150W, strain NUM1, hits give low values
[4] = locus YDR363W, strain ESC2, hits give low values
[5] = locus YER002W, strain NOP16, hits give low values
[6] = locus YJR075W, strain HOC1, hits give low values
[7] = locus YMR307W, strain GAS1, hits give low values
[8] = locus YNL175C, strain NOP13, hits give low values
[9] = locus YNL197C, strain WHI3, hits give low values
[10] = locus YNL224C, strain SQS1, hits give low values
[11] = locus YOR083W, strain WHI5 (second series), hits give low values

Measured: normalized growth

Cc1cccc(C(=O)NCN2CCN(c3ccccc3C#N)CC2)c1
inactive: [1] 0.963 | [2] 0.978 | [3] 0.987 | [4] 0.975 | [5] 0.974 | locus YGR229C, strain SMI1, hits give low values 0.942 | [6] 0.978 | [7] 1.01 | [8] 0.979 | [9] 0.976 | [10] 0.993 | [11] 0.982 | locus YPL241C, strain CIN2, hits give low values 0.982

FC(F)(F)c1cccc(NC(=S)Nc2csc(C(F)(F)F)c2-c2ccccc2)c1
active: locus YHR030C, strain SLT2, hits give low values 0.848
inactive: locus YAR019C, strain CDC15, hits give low values 0.968 | locus YBL105C, strain PKC1, hits give low values 0.998 | locus YBR135W, strain CKS1, hits give low values 0.995 | locus YBR136W, strain MEC1, hits give low values 0.97 | locus YBR160W, strain CDC28, hits give low values 0.988 | locus YDL017W, strain CDC7, hits give low values 0.998 | locus YDL028C, strain MPS1, hits give low values 0.992 | locus YDL101C, strain DUN1, hits give low values 0.983 | locus YDL108W, strain KIN28, hits give low values 0.993 | locus YDL132W, strain cdc53, hits give low values 0.98 | locus YDL214C, strain PRR2, hits give low values 0.944 | locus YDR052C, strain DBF4, hits give low values 0.987 | locus YDR054C, strain cdc34, hits give low values 0.97 | locus YDR226W, strain ADK1, hits give low values 0.988 | locus YDR477W, strain SNF1, hits give low values 0.991 | locus YER123W, strain YCK3, hits give low values 0.991 | locus YER133W, strain GLC7, hits give low values 0.964 | locus YFL009W, strain cdc4, hits give low values 0.977 | locus YFL029C, strain CAK1, hits give low values 0.954 | locus YFR003C, strain YPI1, hits give low values 0.997 | locus YFR019W, strain FAB1, hits give low values 0.984 | locus YFR028C, strain CDC14, hits give low values 0.976 | locus YGR040W, strain KSS1, hits give low values 0.981 | locus YGR052W, strain FMP48, hits give low values 1.03 | locus YGR092W, strain DBF2, hits give low values 0.951 | locus YHR079C, strain IRE1, hits give low values 0.958 | locus YHR082C, strain KSP1, hits give low values 1 | locus YHR205W, strain SCH9, hits give low values 0.973 | locus YIL147C, strain SLN1, hits give low values 0.984 | locus YJL095W, strain BCK1, hits give low values 0.959 | locus YJL128C, strain PBS2, hits give low values 0.973 | locus YJL157C, strain FAR1, hits give low values 0.964 | locus YJR016C, strain ILV3, hits give low values 0.984 | locus YJR066W, strain TOR1 (second series), hits give low values 0.934 | locus YJR066W, strain TOR1, hits give low values 0.983 | locus YKL048C, strain ELM1, hits give low values 0.997 | locus YKL067W, strain YNK1, hits give low values 0.963 | locus YKL101W, strain HSL1, hits give low values 0.952 | locus YKL193C, strain SDS22, hits give low values 0.985 | locus YKL203C, strain TOR2, hits give low values 1.03 | locus YLR113W, strain HOG1, hits give low values 0.892 | locus YLR133W, strain CKI1, hits give low values 0.96 | locus YLR403W, strain SFP1, hits give low values 0.989 | locus YML070W, strain DAK1, hits give low values 0.965 | locus YMR001C, strain CDC5, hits give low values 0.993 | locus YMR205C, strain PFK2 (second series), hits give low values 0.96 | locus YMR277W, strain FCP1, hits give low values 0.987 | locus YNL006W, strain LST8, hits give low values 0.988 | locus YNL020C, strain ARK1, hits give low values 0.964 | locus YNL161W, strain CBK1, hits give low values 0.988 | locus YNL183C, strain NPR1, hits give low values 0.976 | locus YNL207W, strain RIO2, hits give low values 0.973 | locus YNL222W, strain SSU72, hits give low values 0.991 | locus YNL307C, strain MCK1 (second series), hits give low values 0.938 | locus YOL078W, strain AVO1, hits give low values 0.986 | locus YOL136C, strain PFK27, hits give low values 0.953 | locus YOR061W, strain CKA2, hits give low values 0.945 | locus YOR119C, strain RIO1, hits give low values 0.978 | locus YOR231W, strain MKK1, hits give low values 0.957 | locus YOR329C, strain SCD5, hits give low values 0.991 | locus YPL031C, strain PHO85, hits give low values 0.976 | locus YPL153C, strain RAD53, hits give low values 0.976 | locus YPL204W, strain HRR25, hits give low values 0.955 | locus YPL209C, strain IPL1, hits give low values 0.997 | locus YPL256C, strain CLN2, hits give low values 0.934 | locus YPR025C, strain CCL1, hits give low values 0.992 | locus YPR106W, strain ISR1, hits give low values 0.984 | locus YPR111W, strain DBF20, hits give low values 0.981 | strain NNK1, hits give low values 0.991 | strain TSCII, hits give low values 0.968

CC(O)C(O)[C@H]1CNc2nc(N)[nH]c(=O)c2N1 (stereo partly drawn)
inactive: [1] 1.04 | [2] 1.01 | [3] 1.02 | [4] 1.01 | [5] 1 | [6] 1.04 | locus YMR263W, strain SAP30, hits give low values 1.01 | [7] 0.995 | locus YNL128W, strain TEP1, hits give low values 0.998 | [8] 0.999 | [9] 1.01 | [10] 1 | [11] 1.02 | locus YPL055C, strain LGE1, hits give low values 1.04
